Measurements: PubChem BioAssay (Tox21)
Results filed as inconclusive are left out. Active and inactive are the calls of the source. Unless noted, calls follow the shape of the dose curve; as a rule, active = well fitted curve in the direction sought with a large enough effect in the repeat runs; inconclusive = weak or mixed curves; inactive = no such curve, though single readings can be large; an effect the other way counts as inactive or inconclusive.

Columns and labels:
[1] = qHTS assay to identify small molecule agonists of the TGF-beta/Smad signaling pathway (AID 1346859; active = well fitted activation curve with a large enough effect in the signal ratio in the repeat runs, not every such curve was filed as active; the % refers to the signal ratio; also: series mostly up to about 77 µM)
Procedure, shortened: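 Each well held 4,000 SBE-bla HEK 293T cells incubated overnight before compound addition; 5 hr later the cleavable FRET substrate went on for 2 hr at room temperature, and fluorescence was read at two emissions.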

[2] = molecular target: Thyrotropin-releasing hormone receptor (Homo sapiens) (UniProt P34981); test: qHTS assay to identify small molecule agonists of the thyrotropin-releasing hormone receptor (TRHR) signaling pathway (AID 1346891; calls by dose curve; also: series mostly up to about 58 µM)
Procedure, shortened: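 Screening of agonists relied on calcium signalling in HEK293 cells expressing human TRHR: dye loading 2 h at 37 °C preceded compound addition and a 3-min fluorescence time course.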

[3] = Human pregnane X receptor (PXR) small molecule agonists, qHTS cell viability counter screen (AID 1346977); also: nearly all actives have a fitted effect of over 50% in size
Procedure, shortened: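 Tox21 qHTS format; PXR-Luc HepG2, 2,000/well, charcoal-stripped FBS 5%. Cpd exposure 24hr. Read: CellTiter-Fluor fluorescence, multiplexed with luciferase.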

[4] = Caspase-3/7 induction in HepG2 cells by small molecules, qHTS assay (AID 1346978); also: nearly all actives have a fitted effect of over 15% in size
Procedure, shortened: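 Wild-type HepG2 cells, 2,000/well, settled 5 hr at 37 C and 5% CO2, then compound-treated for 17 hr; caspase-3/7 activity read by luminescent Caspase-Glo 3/7 after 30 min at room temperature.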

[5] = Caspase-3/7 induction in CHO-K1 cells by small molecules, qHTS cell viability counter screen (AID 1346979); also: nearly all actives have a fitted effect of over 35% in size
Procedure, shortened: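 CellTiter-Fluor viability check, qHTS format: wild-type CHO-K1, 16hr compound treatment, 1hr reagent incubation, fluorescence read.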

[6] = Caspase-3/7 induction in CHO-K1 cells by small molecules, qHTS assay (AID 1346980); also: nearly all actives have a fitted effect of over 15% in size
Procedure, shortened: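 Wild-type CHO-K1 cells exposed to compounds for 17hr at 37 C, 5% CO2. Caspase-3/7 activity then measured by Caspase-Glo 3/7 luminescence after 30min at room temperature.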

[7] = Caspase-3/7 induction in HepG2 cells by small molecules, qHTS cell viability counter screen (AID 1346981); also: series mostly up to about 92 µM; nearly all actives have a fitted effect of over 30% in size
Procedure, shortened: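 Multiplexed with the caspase-3/7 assay: HepG2 cells, 16 hr compound treatment, CellTiter-Fluor viability detection by fluorescence.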

[8] = molecular target: Nuclear receptor subfamily 1 group I member 2 (Homo sapiens) (UniProt O75469); test: Human pregnane X receptor (PXR) small molecule agonists, qHTS assay (AID 1346982); also: nearly all actives have a fitted effect of over 35% in size
Procedure, shortened: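 We seeded PXR-Luc HepG2 cells in assay medium containing 5% charcoal-stripped FBS, added compounds 5 hr later, incubated 24 hr, and read luminescence with ONE-Glo reagent.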

[9] = molecular target: Cytochrome P450 2D6 (Homo sapiens) (UniProt P10635); test: Cytochrome P450 Family 2 Subfamily D Member 6 (CYP2D6) small molecule antagonists: luciferase reporter qHTS assay (AID 1671196); also: series mostly up to about 120 µM; nearly all actives have a fitted effect of over 50% in size
Procedure, shortened: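 Luminescence (RLU), read 20 min after detection reagent, indicated CYP2D6 conversion of proluciferin to luciferin during a 1 h NADPH-dependent reaction at room temperature.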

[10] = molecular target: Cytochrome P450 2C19 (Homo sapiens) (UniProt P33261); test: Cytochrome P450 Family 2 Subfamily C Member 19 (CYP2C19) small molecule antagonists: luciferase reporter qHTS assay (AID 1671197); also: series mostly up to about 120 µM; nearly all actives have a fitted effect of over 65% in size
Procedure, shortened: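 Quantitative high-throughput screen of the Tox21 library using CYP2C19 with proluciferin substrate. Reaction: NADPH regeneration, 37C, 1 h, after 10 min compound preincubation at room temperature. Readout: luminescence.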

[11] = molecular target: Cytochrome P450 2C9 (Homo sapiens) (UniProt P11712); test: Cytochrome P450 Family 2 Subfamily C Member 9 (CYP2C9) small molecule antagonists: luciferase reporter qHTS assay (AID 1671198); also: series mostly up to about 120 µM; nearly all actives have a fitted effect of over 50% in size
Procedure, shortened: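 P450-Glo proluciferin substrate with CYP2C9 enzyme; 10 min RT preincubation, then NADPH regeneration 1 h at 37C; luciferin detection reagent 20 min RT, luminescence in relative luminescence units.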

[12] = molecular target: Cytochrome P450 1A2 (Homo sapiens) (UniProt P05177); test: Cytochrome P450 Family 1 Subfamily A Member 2 (CYP1A2) small molecule antagonists: luciferase reporter qHTS assay (AID 1671199); also: series mostly up to about 120 µM; nearly all actives have a fitted effect of over 50% in size
Procedure, shortened: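 CYP1A2 turnover of a luminogenic substrate was quantified after 1 h with NADPH regeneration at room temperature. Furafylline served as positive control.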

[13] = molecular target: Voltage-gated inwardly rectifying potassium channel KCNH2 (Homo sapiens) (UniProt Q12809); test: Human Ether-a-go-go-Related Gene (hERG) channel small molecule antagonists: fluorescence cell-based qHTS assay (AID 1671200)
Procedure, shortened: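 Kinetic two-minute fluorescence traces, sampled at 1 s, were collected following thallium stimulus of U2OS cells (1000 per well) that had been cultured overnight at 37 C and loaded with FluxOR II.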

[14] = molecular target: Cytochrome P450 3A4 (Homo sapiens) (UniProt P08684); test: Cytochrome P450 Family 3 Subfamily A Member 4 (CYP3A4) small molecule antagonists: luciferase reporter qHTS assay (AID 1671201)
Procedure, shortened: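 Proluciferin-to-luciferin conversion by CYP3A4, NADPH-regenerated, 1 h RT; luminescence read as RLU. Ketoconazole as control.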

[15] = molecular target: Thyrotropin-releasing hormone receptor (Homo sapiens) (UniProt P34981); test: qHTS assay to identify small molecule antagonists of the thyrotropin-releasing hormone receptor (TRHR) signaling pathway (AID 1346877; active = well fitted inhibition curve with a large enough effect in the repeat runs, not every such curve was filed as active; also: series mostly up to about 51 µM)
Procedure, shortened: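 Screening used HEK293 cells engineered with TRHR, with a brief 5 min room-temperature compound exposure preceding addition of TRH to 1 nM. The read-out was kinetic calcium-dye fluorescence, concentration-response from 15 doses in triplicate.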

[16] = molecular target: Nuclear receptor subfamily 1 group I member 2 (Rattus norvegicus) (UniProt Q9R1A7); test: Rat pregnane X receptor (rPXR) activation by small molecules, qHTS assay (AID 1346983); settings: rPXR luciferase reporter cells, One-Glo luminescence, 24 h; max activation: stronger effect = higher value; also: nearly all actives have a fitted effect of over 20% in size
Procedure, shortened: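 Cell-based rPXR activation assay: rPXR cells, 2,000 per well, rested 5hr at 37 C, then exposed to compounds in DMSO for 24 hr at 37 C. Luciferase activity read by One-Glo luminescence after 30 min at room temperature.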

[17] = molecular target: Nuclear receptor subfamily 1 group I member 2 (Homo sapiens) (UniProt O75469); test: CYP3A4 induction through human pregnane X receptor (PXR) by small molecules, qHTS assay (AID 1346984); also: nearly all actives have a fitted effect of over 40% in size
Procedure, shortened: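 qHTS, concentration-response format: HepG2 DPX-2 line, PXR/CYP3A4-luc. Exposure 24 h, 37C. Substrate Luciferin-IPA 3uM final, 3 h. Detection One-Glo, 30 min RT.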

[18] = molecular target: Nuclear receptor subfamily 1 group I member 2 (Homo sapiens) (UniProt O75469); test: Human pregnane X receptor (PXR) activation by small molecules, qHTS assay (AID 1346985); also: nearly all actives have a fitted effect of over 40% in size
Procedure, shortened: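 DPX-2 cells (HepG2 co-transfected with a PXR response element and a CYP3A4-promoter luciferase construct) were seeded at 2,000 per well, rested 5 hr at 37C, then exposed to DMSO-dissolved compounds for 24 hr. Activation was read as luciferase luminescence.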
% is scaled to controls: 0 for no effect and ±100 for the full control effect.

Sequence of Nuclear receptor subfamily 1 group I member 2 (Homo sapiens) (O75469 whole entry, looked up): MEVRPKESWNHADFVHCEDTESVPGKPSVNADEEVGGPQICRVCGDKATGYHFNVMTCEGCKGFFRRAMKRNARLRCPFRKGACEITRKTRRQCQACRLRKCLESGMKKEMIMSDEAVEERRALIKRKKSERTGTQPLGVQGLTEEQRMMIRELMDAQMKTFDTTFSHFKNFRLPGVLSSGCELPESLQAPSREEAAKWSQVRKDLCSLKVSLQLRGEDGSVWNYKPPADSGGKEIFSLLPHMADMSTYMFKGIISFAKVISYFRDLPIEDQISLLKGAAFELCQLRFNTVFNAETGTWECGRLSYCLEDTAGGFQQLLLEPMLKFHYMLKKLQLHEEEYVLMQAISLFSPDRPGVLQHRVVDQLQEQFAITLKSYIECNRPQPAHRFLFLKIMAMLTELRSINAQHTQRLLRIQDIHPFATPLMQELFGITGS
Sequence of Cytochrome P450 3A4 (Homo sapiens) (P08684 whole entry, looked up): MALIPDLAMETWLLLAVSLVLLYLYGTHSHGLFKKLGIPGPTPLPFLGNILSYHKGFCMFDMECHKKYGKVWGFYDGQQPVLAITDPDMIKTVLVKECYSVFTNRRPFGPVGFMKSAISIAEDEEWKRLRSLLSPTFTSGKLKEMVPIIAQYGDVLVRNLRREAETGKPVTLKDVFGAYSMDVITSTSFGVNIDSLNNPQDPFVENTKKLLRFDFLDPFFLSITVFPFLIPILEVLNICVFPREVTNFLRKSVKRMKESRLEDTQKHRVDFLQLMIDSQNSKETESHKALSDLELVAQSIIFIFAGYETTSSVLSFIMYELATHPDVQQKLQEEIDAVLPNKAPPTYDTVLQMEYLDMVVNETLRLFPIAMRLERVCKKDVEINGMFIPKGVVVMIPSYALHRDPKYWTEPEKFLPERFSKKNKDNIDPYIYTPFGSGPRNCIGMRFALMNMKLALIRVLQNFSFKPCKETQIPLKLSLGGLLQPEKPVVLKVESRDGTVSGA
Sequence of Cytochrome P450 1A2 (Homo sapiens) (P05177 whole entry, looked up): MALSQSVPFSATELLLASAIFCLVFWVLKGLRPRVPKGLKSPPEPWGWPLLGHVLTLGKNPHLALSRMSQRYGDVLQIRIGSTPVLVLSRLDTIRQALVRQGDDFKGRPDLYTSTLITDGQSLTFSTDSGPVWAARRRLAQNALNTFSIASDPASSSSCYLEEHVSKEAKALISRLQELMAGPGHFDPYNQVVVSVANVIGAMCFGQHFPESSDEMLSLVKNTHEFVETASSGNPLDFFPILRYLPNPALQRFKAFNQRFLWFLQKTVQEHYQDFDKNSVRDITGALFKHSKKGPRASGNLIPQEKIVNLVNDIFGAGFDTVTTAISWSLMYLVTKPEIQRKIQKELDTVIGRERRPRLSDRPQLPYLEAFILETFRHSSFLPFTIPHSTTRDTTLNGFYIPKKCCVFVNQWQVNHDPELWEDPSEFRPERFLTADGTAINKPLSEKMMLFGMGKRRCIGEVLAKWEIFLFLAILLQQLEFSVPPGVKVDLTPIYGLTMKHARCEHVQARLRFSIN
Sequence of Thyrotropin-releasing hormone receptor (Homo sapiens) (P34981 whole entry, looked up): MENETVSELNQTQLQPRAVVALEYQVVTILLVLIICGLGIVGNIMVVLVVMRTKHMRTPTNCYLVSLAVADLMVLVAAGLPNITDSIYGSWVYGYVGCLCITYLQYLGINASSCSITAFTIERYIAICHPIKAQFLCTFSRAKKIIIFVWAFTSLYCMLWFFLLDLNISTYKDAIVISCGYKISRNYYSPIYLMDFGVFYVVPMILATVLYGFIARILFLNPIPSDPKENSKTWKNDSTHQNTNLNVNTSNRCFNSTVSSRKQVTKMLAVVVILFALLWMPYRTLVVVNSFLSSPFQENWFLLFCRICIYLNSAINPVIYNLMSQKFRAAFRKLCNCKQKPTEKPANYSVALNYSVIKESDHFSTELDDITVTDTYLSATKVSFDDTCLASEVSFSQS
Sequence of Cytochrome P450 2D6 (Homo sapiens) (P10635 whole entry, looked up): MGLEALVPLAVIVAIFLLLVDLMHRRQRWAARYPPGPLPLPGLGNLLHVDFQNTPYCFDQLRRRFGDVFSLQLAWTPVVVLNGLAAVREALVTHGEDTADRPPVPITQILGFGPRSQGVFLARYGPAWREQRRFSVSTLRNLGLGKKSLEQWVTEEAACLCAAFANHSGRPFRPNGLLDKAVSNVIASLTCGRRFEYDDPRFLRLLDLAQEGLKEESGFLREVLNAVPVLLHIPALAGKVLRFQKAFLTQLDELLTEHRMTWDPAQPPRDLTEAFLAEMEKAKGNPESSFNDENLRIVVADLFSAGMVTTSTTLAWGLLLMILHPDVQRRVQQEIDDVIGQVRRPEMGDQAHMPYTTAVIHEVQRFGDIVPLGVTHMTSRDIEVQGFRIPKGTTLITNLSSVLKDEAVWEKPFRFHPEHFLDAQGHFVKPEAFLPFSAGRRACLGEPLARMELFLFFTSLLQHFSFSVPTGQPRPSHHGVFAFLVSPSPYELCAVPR
Sequence of Cytochrome P450 2C9 (Homo sapiens) (P11712 whole entry, looked up): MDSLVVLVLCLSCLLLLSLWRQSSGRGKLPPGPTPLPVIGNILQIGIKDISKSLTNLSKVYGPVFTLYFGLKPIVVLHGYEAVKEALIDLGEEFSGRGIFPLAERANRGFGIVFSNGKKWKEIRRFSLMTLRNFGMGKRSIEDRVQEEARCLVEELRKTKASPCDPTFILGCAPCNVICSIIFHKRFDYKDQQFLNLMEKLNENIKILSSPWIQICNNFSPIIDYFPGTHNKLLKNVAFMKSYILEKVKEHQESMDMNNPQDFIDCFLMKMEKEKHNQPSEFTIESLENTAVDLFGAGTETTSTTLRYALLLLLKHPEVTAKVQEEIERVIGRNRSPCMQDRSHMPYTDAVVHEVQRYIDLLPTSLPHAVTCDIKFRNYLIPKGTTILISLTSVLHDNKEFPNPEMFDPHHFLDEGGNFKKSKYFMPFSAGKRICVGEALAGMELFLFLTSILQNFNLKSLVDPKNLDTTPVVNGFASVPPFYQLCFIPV
Sequence of Cytochrome P450 2C19 (Homo sapiens) (P33261 whole entry, looked up): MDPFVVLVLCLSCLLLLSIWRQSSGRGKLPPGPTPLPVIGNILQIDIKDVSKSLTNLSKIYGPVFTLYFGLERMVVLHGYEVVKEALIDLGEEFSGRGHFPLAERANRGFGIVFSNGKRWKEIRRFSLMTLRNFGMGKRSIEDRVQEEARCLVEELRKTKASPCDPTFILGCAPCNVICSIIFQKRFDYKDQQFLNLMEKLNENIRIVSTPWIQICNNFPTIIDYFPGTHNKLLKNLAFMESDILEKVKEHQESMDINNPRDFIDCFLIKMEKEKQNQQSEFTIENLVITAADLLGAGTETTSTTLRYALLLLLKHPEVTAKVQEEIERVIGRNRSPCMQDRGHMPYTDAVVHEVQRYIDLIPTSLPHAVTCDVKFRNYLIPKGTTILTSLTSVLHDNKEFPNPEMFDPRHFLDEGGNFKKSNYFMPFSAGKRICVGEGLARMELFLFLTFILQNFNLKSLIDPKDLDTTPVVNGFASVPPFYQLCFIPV
Sequence of Voltage-gated inwardly rectifying potassium channel KCNH2 (Homo sapiens) (Q12809 whole entry, looked up): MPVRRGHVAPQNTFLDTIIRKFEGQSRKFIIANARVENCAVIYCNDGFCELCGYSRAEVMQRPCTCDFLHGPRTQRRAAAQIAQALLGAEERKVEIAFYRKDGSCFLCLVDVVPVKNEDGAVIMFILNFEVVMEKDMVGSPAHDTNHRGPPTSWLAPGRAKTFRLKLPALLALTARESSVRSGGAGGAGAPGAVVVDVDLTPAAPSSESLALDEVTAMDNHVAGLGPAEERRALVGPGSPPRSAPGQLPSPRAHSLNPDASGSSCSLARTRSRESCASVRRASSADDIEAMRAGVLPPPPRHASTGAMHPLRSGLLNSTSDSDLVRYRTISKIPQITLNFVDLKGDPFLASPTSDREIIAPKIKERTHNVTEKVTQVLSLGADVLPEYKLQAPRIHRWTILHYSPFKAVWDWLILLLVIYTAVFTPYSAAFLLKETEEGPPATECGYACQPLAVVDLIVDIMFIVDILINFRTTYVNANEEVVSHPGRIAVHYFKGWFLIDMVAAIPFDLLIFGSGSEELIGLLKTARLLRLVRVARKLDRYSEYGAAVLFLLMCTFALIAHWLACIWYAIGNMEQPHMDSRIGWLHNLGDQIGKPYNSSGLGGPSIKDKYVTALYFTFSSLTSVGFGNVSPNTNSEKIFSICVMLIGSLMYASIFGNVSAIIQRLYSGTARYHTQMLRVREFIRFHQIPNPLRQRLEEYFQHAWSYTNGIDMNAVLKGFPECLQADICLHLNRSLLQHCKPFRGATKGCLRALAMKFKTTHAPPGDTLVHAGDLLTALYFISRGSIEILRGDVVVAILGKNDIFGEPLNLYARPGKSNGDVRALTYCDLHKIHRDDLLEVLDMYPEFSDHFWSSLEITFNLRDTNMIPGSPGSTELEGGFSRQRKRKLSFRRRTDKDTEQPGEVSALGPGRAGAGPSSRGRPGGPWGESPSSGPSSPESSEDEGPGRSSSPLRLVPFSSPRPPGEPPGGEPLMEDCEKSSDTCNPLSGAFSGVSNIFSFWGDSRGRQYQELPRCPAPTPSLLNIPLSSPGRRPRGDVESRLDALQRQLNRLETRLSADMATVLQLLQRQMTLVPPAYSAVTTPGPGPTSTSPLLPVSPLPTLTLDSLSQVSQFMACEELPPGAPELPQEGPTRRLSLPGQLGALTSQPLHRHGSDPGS
Sequence of Nuclear receptor subfamily 1 group I member 2 (Rattus norvegicus) (Q9R1A7 whole entry, looked up): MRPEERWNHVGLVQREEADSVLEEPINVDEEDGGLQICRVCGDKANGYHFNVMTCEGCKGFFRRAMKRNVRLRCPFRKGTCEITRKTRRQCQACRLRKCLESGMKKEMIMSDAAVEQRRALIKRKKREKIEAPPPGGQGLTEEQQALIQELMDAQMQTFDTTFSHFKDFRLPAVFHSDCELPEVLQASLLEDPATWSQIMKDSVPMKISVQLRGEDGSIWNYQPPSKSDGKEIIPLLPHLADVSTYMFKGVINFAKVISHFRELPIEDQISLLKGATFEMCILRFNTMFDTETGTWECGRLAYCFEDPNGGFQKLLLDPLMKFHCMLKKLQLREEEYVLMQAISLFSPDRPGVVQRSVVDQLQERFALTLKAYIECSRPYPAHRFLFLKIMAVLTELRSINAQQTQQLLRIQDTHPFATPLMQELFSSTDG

O=S(=O)(O)CC(O)CCl (configuration not stated)
inactive: outcome [1] | Potency [2] | outcome [3] | outcome [4] | Potency [5] | outcome [6] | outcome [7] | Potency [8] | Potency [9] | Potency [10] | Potency [11] | Potency [12] | Potency [13] | Potency [14]

CCN1CCN(C(=O)N[C@@H](C(=O)N[C@@H]2C(=O)N3C(C(=O)O)=C(CSc4nnnn4C)CS[C@H]23)c2ccc(O)cc2)C(=O)C1=O
inactive: outcome [15] | Potency [2] | outcome [3] | outcome [4] | Potency [5] | outcome [6] | outcome [7] | Potency [8] | max activation [16] -3.62% | outcome [17] | outcome [18] | Potency [9] | Potency [10] | Potency [11] | Potency [12] | Potency [13] | Potency [14]

CC(C)(C)C(=O)CC(=O)C(C)(C)C
inactive: Potency [2] | outcome [3] | outcome [4] | Potency [5] | outcome [6] | outcome [7] | Potency [8] | Potency [9] | Potency [10] | Potency [11] | Potency [12] | Potency [13] | Potency [14]

O=CN1CCCCC1
inactive: outcome [1] | outcome [3] | outcome [4] | Potency [5] | outcome [6] | outcome [7] | Potency [8] | Potency [9] | Potency [10] | Potency [12] | Potency [13] | Potency [14]

CC(C)OCCO
inactive: outcome [1] | outcome [3] | outcome [4] | Potency [5] | outcome [6] | outcome [7] | Potency [8] | Potency [9] | Potency [10] | Potency [11] | Potency [12] | Potency [13] | Potency [14]

O=Cc1ccc(C(=O)O)cc1
inactive: outcome [1] | outcome [15] | Potency [2] | outcome [3] | outcome [4] | Potency [5] | outcome [6] | outcome [7] | Potency [8] | Potency [9] | Potency [10] | Potency [11] | Potency [12] | Potency [13] | Potency [14]

CCCCCCCCCCCBr
inactive: outcome [1] | outcome [15] | Potency [2] | outcome [3] | outcome [4] | outcome [6] | outcome [7] | Potency [8] | Potency [9] | Potency [10] | Potency [11] | Potency [12] | Potency [13] | Potency [14]

C=CCN1CCc2nc(N)sc2CC1
inactive: outcome [15] | Potency [2] | outcome [3] | outcome [4] | Potency [5] | outcome [6] | outcome [7] | Potency [8] | max activation [16] -4.96% | outcome [17] | outcome [18] | Potency [11] | Potency [12] | Potency [13] | Potency [14]

CC[N+](C)(CC)CC
inactive: outcome [1] | outcome [15] | Potency [2] | outcome [3] | outcome [4] | Potency [5] | outcome [6] | outcome [7] | Potency [8] | Potency [9] | Potency [10] | Potency [12] | Potency [13] | Potency [14]
